CF NFkB inh: inhibitors of cystic fibrosis induced NF-kB; KKLEB NF-kB-GFP reporter, PAF-induced, GFP fluorescence overnight; inhibition, % at 5 µM; 360,000 tested, 0.86% active;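 active = at least 50% inhibition at 5 µM, scaled per plate between neutral and stimulator controls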;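 note: PAF is a Pseudomonas aeruginosa culture filtrate used as stimulus; plate controls were PAF-stimulated DMSO wells for no effect and unstimulated DMSO wells for full effect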
KKLEB tox: reduces viability of KKLEB cystic fibrosis airway cells; KKLEB CF airway cells viability, ATPlite luminescence, overnight; hits give low values; cells stimulated with P. aeruginosa culture filtrate; activity change (cytotoxicity), % at 5 µM; 360,000 tested, 0.36% active; AID 602141;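 active = corrected activity change at or below -50% at 5 µM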
EBV LMP1 NFkB: reduces LMP1-driven NF-kappaB luciferase signal. LMP1-induced NF-kappaB luciferase reporter cells, luminescence. inhibition, % at 12.5 µM. 350,000 tested, 0.69% active; in the data active = inhibition above about 41%;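 note: 0% = neutral control wells and 100% = reference inhibitor control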
Peg3 promoter: Peg3 promoter activity inhibition. inhibition, % at 20 µM. AID 588405. 360,000 tested, 1.7% active. HeLa PEG-Prom luciferase reporter, luminescence, overnight;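 active = inhibition of at least 50% at 20 µM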
HIF-2a block: blocks HIF-2a reporter activity; 786-0 RCC cells HIF-2a reporter, luciferase luminescence, overnight; inhibition, % at 18.8 µM; 360,000 tested, 0.72% active;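 active = inhibition of the luminescence signal of 40% or more relative to plate controls, in a single-dose primary screen at 18.75 µM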
TRPM1 prom inh: MITF TRPM1 promoter inhibition in SK-MEL-5 cells | SK-MEL-5 TRPM1 promoter luciferase, 24 h | inhibition, % at 12.5 µM | 330,000 tested, 0.83% active;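 active = mean inhibition across replicates of 60% or more, whatever share of single replicates reaches that level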
An asterisk follows results filed as active. Compounds with a hit are over-represented: about 3% of the library has one in this group of screens.

For Cc1cc(C)c(S(=O)(=O)Nc2ccc(O)cc2)c(C)c1 the results were CF NFkB inh -5.7, KKLEB tox 4.9, EBV LMP1 NFkB 3.3, Peg3 promoter 18.3, HIF-2a block 21.1 and TRPM1 prom inh 5.0.
For Cc1cc(/C=C2\SC(=S)N(C)C2=O)c(C)n1-c1ccc(O)cc1 the results were CF NFkB inh -7.6, KKLEB tox -3.8, EBV LMP1 NFkB 47.5*, Peg3 promoter 62.1*, HIF-2a block 45.4* and TRPM1 prom inh 75.9*.
CC(C)[n+]1ccn(C2=C([O-])c3ccccc3C(=O)/C2=N\S(=O)(=O)c2ccccc2)c1 was read as CF NFkB inh -0.8, KKLEB tox -1.8, EBV LMP1 NFkB 3.8, Peg3 promoter 1.2, HIF-2a block -16.6 and TRPM1 prom inh 54.9.
CC(C)=C1C2CCC1C1C(=O)N(NC(=O)COc3ccc(C(C)(C)C)cc3)C(=O)C21 (stereo not drawn) was read as CF NFkB inh 7.0, KKLEB tox -2.9, EBV LMP1 NFkB -2.1, Peg3 promoter 54.5*, HIF-2a block 12.8 and TRPM1 prom inh -4.3.
C[C@@]12CC[C@@H](C3=C(CCC3)C1)N2c1ccccc1 was read as HIF-2a block 5.6.
Cc1ccc(NC(=O)c2cc(S(=O)(=O)N3CCc4ccccc43)cn2C)cc1C was read as CF NFkB inh 36.0, KKLEB tox -20.2, EBV LMP1 NFkB 2.5, Peg3 promoter 52.0*, HIF-2a block 25.1 and TRPM1 prom inh 9.5.
For O=C(O)[C@@H](O)[C@H](O)C(=O)O the results were CF NFkB inh 4.5, KKLEB tox -61.2*, EBV LMP1 NFkB 0.8, Peg3 promoter -0.8, HIF-2a block 2.4 and TRPM1 prom inh -0.2.
Screening Cc1cc(C)c(OCCCCNCc2ccccc2)c(Cl)c1 returned CF NFkB inh 5.9, KKLEB tox -6.0, EBV LMP1 NFkB -15.5, Peg3 promoter 53.4*, HIF-2a block 20.0 and TRPM1 prom inh 13.7.
`C[C@H]1CN[C@H](CCO)/C1=C\c1ccccc1` gave CF NFkB inh -27.8, KKLEB tox 7.3, EBV LMP1 NFkB -2.2, Peg3 promoter 2.8, HIF-2a block -13.1 and TRPM1 prom inh -8.0.
Screening C=CC[n+]1c(-c2ccc(C)cc2)csc1Nc1ccc(NC(C)=O)cc1 returned CF NFkB inh -12.8, KKLEB tox 1.8, EBV LMP1 NFkB 38.8, Peg3 promoter 20.2, HIF-2a block 90.5* and TRPM1 prom inh 80.9*.
`CCOc1cc(C(=O)N/N=C/c2cn(-c3ccccc3)nc2-c2cc3ccccc3o2)cc(OCC)c1OCC` gave CF NFkB inh 5.2, KKLEB tox -4.5, EBV LMP1 NFkB -37.6, Peg3 promoter -311.0, HIF-2a block -249.0 and TRPM1 prom inh -56.9.
Screening COCCNC(=O)C1CCC(CNS(=O)(=O)c2ccc(F)cc2)CC1 (stereo not drawn) returned CF NFkB inh 6.4, KKLEB tox 5.3, EBV LMP1 NFkB 6.0, Peg3 promoter -4.4, HIF-2a block -9.9 and TRPM1 prom inh -4.4.
CCOC(=O)CSC1=NC(=O)/C(=C/c2ccc(Br)cc2)S1 was read as CF NFkB inh 41.7, KKLEB tox -16.3, EBV LMP1 NFkB -29.0, Peg3 promoter 74.5*, HIF-2a block -129.9 and TRPM1 prom inh 53.5.
For CCNC(=O)C1(C)CCN(C(=O)c2ccccc2C(F)(F)F)C1 (stereo not drawn) the results were CF NFkB inh -18.0, KKLEB tox 17.9, Peg3 promoter 6.9 and HIF-2a block 12.7.
For C[C@@H]1CN([C@@H](C)CO)S(=O)(=O)c2ccc(Br)cc2O[C@H]1CN(C)Cc1ccc(-c2ccccc2)cc1 the results were CF NFkB inh 24.2, KKLEB tox -7.3, EBV LMP1 NFkB -1.8, Peg3 promoter 50.0 and HIF-2a block 10.8.
For CCOc1ccc(-c2nnc(SCC(=O)Nc3ccc4c(c3)c3ccccc3n4CC)n2N)cc1 the results were CF NFkB inh 40.6, KKLEB tox 12.8, EBV LMP1 NFkB -28.0, Peg3 promoter 33.7, HIF-2a block 3.6 and TRPM1 prom inh 78.0*.
COc1ccccc1N1CCN(C(=O)CCCn2c(=S)[nH]c3ccccc3c2=O)CC1 was read as CF NFkB inh -11.2, KKLEB tox 0.3, EBV LMP1 NFkB 12.5, Peg3 promoter 67.9* and HIF-2a block 8.3.
C/C(=N\NS(=O)(=O)c1ccc([N+](=O)[O-])cc1)c1cccs1 was read as CF NFkB inh -6.9, KKLEB tox -2.5, EBV LMP1 NFkB 57.8*, Peg3 promoter 8.2, HIF-2a block 9.7 and TRPM1 prom inh -11.5.
Screening C=CCn1c(SCC(=O)c2[nH]c(C)c(C(=O)OCC)c2C)nc2scc(-c3ccc(OC)cc3)c2c1=O returned CF NFkB inh 32.3, KKLEB tox -37.3, EBV LMP1 NFkB -32.8, Peg3 promoter 53.8*, HIF-2a block 19.0 and TRPM1 prom inh 81.9*.
For COc1cccc(/C=N/NC(=O)c2nnn(-c3nonc3N)c2CN(C)C2CCCCC2)c1 the results were CF NFkB inh 7.2, KKLEB tox 0.5, EBV LMP1 NFkB -1.1, Peg3 promoter 3.9 and HIF-2a block 5.9.
For CC(C)N1CCCC(C)(C(=O)Nc2ccccc2)C1 (stereo not drawn) the results were CF NFkB inh -4.1, KKLEB tox 0.5, Peg3 promoter -13.6 and HIF-2a block -0.7.
`Cc1cc(C)cc(OCC(O)CN2CCC(CN3C(=O)c4cccc5cccc(c45)C3=O)CC2)c1` (stereo not drawn) gave CF NFkB inh -11.7, KKLEB tox -8.7, EBV LMP1 NFkB 24.4, Peg3 promoter 75.2*, HIF-2a block 8.5 and TRPM1 prom inh 71.5*.
COc1ccc(CN2C(=O)C(CC(=O)NC3CCCCC3)CC(C(=O)N(C(C)C)C(C)C)=C2C)cc1 (stereo not drawn) was read as CF NFkB inh -2.4, KKLEB tox 0.7, EBV LMP1 NFkB -4.3, Peg3 promoter 2.4 and HIF-2a block -6.0.
Screening COc1ccc(S(=O)(=O)Nc2ccc(O)c3ccccc23)cc1 returned CF NFkB inh 89.8*, KKLEB tox -47.9, EBV LMP1 NFkB -7.6, Peg3 promoter 30.9, HIF-2a block 38.0 and TRPM1 prom inh 68.7*.
`CC(=O)NC(c1cccc(F)c1)c1nc(/C=C/c2ccccc2)cs1` (stereo not drawn) gave CF NFkB inh -15.4, KKLEB tox 2.8, Peg3 promoter -18.9 and HIF-2a block -32.6.
CC(C)(C)N1C(=O)c2ccccc2NC(=O)C1C(=O)NCCc1ccccc1 (stereo not drawn) was read as HIF-2a block -5.0.
Screening CC(OC(=O)CCNS(=O)(=O)c1ccccc1)C(=O)Nc1ccc(S(=O)(=O)N2CCCCC2)cc1 (stereo not drawn) returned CF NFkB inh -21.7, KKLEB tox 2.4, EBV LMP1 NFkB -3.8, Peg3 promoter 11.6, HIF-2a block 14.3 and TRPM1 prom inh 10.6.
CN1C(=O)/C(=C\c2ccccc2F)Sc2ccc(C(=O)NC3CCN(Cc4ccccc4)CC3)cc21 was read as CF NFkB inh 26.6, KKLEB tox -18.0, EBV LMP1 NFkB 12.5, Peg3 promoter 58.3*, HIF-2a block 16.6 and TRPM1 prom inh 29.1.

Bioassay records deposited in PubChem BioAssay by several laboratories.
